Reference: PubChem BioAssay (EPA / NIEHS)
Activity calls are given as the source filed them. The calls were made as follows: active = hit-call score of the fitted dose curve at least 0.9, where 1 is the maximum; inactive = score below 0.9.

assay: CEETOX_H295R_MTT_cell_viability: Viability Assessment in the CeeTox HT-H295R MTT Assay (AID 2283718);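 as to AC50: curve fitted both ways so AC50 may mark viability loss or gain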
Procedure: CEETOX_H295R is a cell-based, multiplexed-readout assay that uses H295R, a human adrenal gland cell line, with measurements taken at 48 hours after chemical dosing in a 96-well plate.CEETOX_H295R_MTT_cell_viability is one of 23 assay component(s) measured or calculated from the CEETOX_H295R assay. It is designed to make measurements of cell number, a form of viability reporter, as detected with […] signals by MTT cytotoxicity assay technology.The assay component endpoint CEETOX_H295R_MTT_cell_viability was analyzed with bidirectional fitting relation to DMSO as the negative control and baseline of activity. Using a type of viability reporter in the MTT cytotoxicity assay, gain or loss-of-signal activity can be used to monitor cellular processes to understand changes in proliferation. To generalize the intended target to other relatable targets, this assay endpoint is annotated to cell cycle, where the subfamily is proliferation.
Cell culture and media preparation procedures were conducted in accordance with OECD Test No. 456 guidelines, with minor modifications. H295R cells (ATCC CRL-2128) were expanded for 5 passages and frozen in batches in liquid nitrogen. Prior to the steroidogenesis assay, H295R cells were thawed and passed at least 4 times. The maximum passage was 10. Cells were maintained in a 1:1 mixture of DMEM/F12 supplemented with 5ml/L ITS+ Premix (BD Bioscience) and 12.5 ml/L Nu-Serum (BD Bioscience). After seeding cells into 96-well plates at 50-60% confluency, cells were allowed to adhere overnight. Prior to chemical testing, culture medium was replaced with 175 uL medium containing 10 uM forskolin to stimulate steroidogenesis for 48 hours. Following prestimulation, forskolin medium was replaced with medium containing test chemical solubilized in DMSO (ensuring a final concentration of 0.1% DMSO). Test chemicals were incubated for 48 hours, then the medium was removed and split into 2 vials containing approximately 75uL each, and stored at -80 C prior to hormone analysis. For steroid quantification, media samples were shipped to OpAns, LLC (Durham, NC) on dry ice, and samples were thawed to room temperature prior to liquid-liquid extraction. Steroid hormones were extracted from media samples using methyl tertbutyl ether (MTBE). An extra derivatization with dansyl chloride was included for estrogen (estrone and estradiol) detection only. Steroid hormones were separated by HPLC, eluted using a reverse phase C18 gradient with electrospray positive ionization, followed by quantification by tandem mass spectrometry (MS/MS). Data were acquired on a MassHunter Workstation Acquisition version B03.01 (Agilent Technologies, Inc.) and processed using MassHunter Quantitative Analysis for QQQ. Accuracy was determined for each hormone analyte from 3 standards to determine upper and lower limits of quantification (ULOQ and LLOQ, respectively) using a 7-point standard curve. Precision and accuracy of the extraction and quantification methods were calculated as the percent relative standard deviation (%RSD) of the spiked standards and percent spiked standard recovered, respectively. The goal was to achieve 100% accuracy (i.e., recover all spiked-in standard at quantification with minimal loss during run time) and good precision (i.e., have %RSD <15% to ensure reproducibility). Test medium was removed following chemical exposure, and cell viability was evaluated in the same wells by MTT. MTT procedures were as follows: after removal of test medium, 500 uL of 0.5 mg/ml of 3-[4,5-dimethylthiazol-2-y]2,5-diphenyltetrazoliumbromide solution was added to the cells. Following a 4-hour incubation at 37 C and 5% CO2 to allow formazan-crystal formation, the MTT solution was removed and blue formazan salt crystals were solubilized using 500uL anhydrous isopropanol with shaking for 20 minutes. Absorbance was read at 570 and 650nm using a Packard Fusion microplate reader. […]

Compound	AC50	outcome
COc1ccc(/C=C/S(=O)(=O)NC(=O)c2ccc(C)cc2Cl)cc1	3.37 µM (active)	–
CC[C@H](C)C(=O)O[C@H]1C[C@@H](C)C=C2C=C[C@H](C)[C@H](CC[C@@H]3C[C@@H](O)CC(=O)O3)[C@H]21	–	inactive
Nc1ccc(Nc2ccccc2)cc1	–	inactive
CCC(C)(C)C(=O)O[C@H]1C[C@@H](C)C=C2C=C[C@H](C)[C@H](CC[C@@H]3C[C@@H](O)CC(=O)O3)[C@H]21	–	inactive
COc1cccc(-c2ccc(/C=C\CN3CCCCCC3)cc2Cl)c1	–	inactive
CCCCCCCCCCCCCCCO	0.0667 µM (active)	–
O=C(O)c1cccc(N(Cc2cccnc2)c2ccc(OC(F)F)c(OC(F)F)c2)c1	–	inactive
Cc1ccc(O)cc1	–	inactive
C[C@](N)(Cc1ccc(O)c(O)c1)C(=O)O	–	inactive
O=c1[nH]c2ccc(S(=O)CCN3CCC(Cc4ccc(F)cc4)CC3)cc2o1 (stereo unspecified)	–	inactive
Cc1c(-c2cccnc2)c2ccccc2n1CCCCC(=O)O	–	inactive
CC(C)CC(C)(O)C#CC(C)(O)CC(C)C (stereo unspecified)	–	inactive
CCOc1cccc(-n2cc(C(=O)N3CCN(c4cc(C(=O)O)c5ccccc5c4)CC3)nc2-c2ccc(C)cc2)c1	–	inactive
CC(C)c1cccc(C(C)C)c1N1C(=O)c2ccc(O)cc2C1=O	3.83 µM (active)	–
CCCCCCCCO	–	inactive
CC(C)(O)c1coc(S(=O)(=O)NC(=O)Nc2c3c(cc4c2CCC4)CCC3)c1	–	inactive

Compound	AC50	outcome
CC(C)=CCC/C(C)=C\CO	–	inactive
Cc1ccc(N)cc1O	–	inactive
C=CCCCCCCCCC(=O)O	–	inactive
CCCCC(CC)COC(=O)c1ccc(C(=O)OCC(CC)CCCC)cc1 (stereo unspecified)	–	inactive
CNS(=O)(=O)c1cc(C(=O)N2CCC(CCN3C4CCC3CC(n3c(C)nc5ccccc53)C4)(c3cccc(F)c3)CC2)c(Cl)cc1F (stereo unspecified)	–	inactive
CC[C@H]1CC[C@H](NCc2cc3c(cc2OC)[C@H]2C[C@H]2C(=O)N3C)[C@H](c2ccccc2)N1	–	inactive
CC1=CC(=O)CC(C)(C)C1	–	inactive
Cn1c(=O)cc(Oc2ccc(F)cc2F)c2cnc(NCC(C)(C)O)nc21	–	inactive
CCOC(=O)c1ccc(C2CCC(NC[C@H](O)COc3ccc(O)c(NS(C)(=O)=O)c3)CC2)cc1 (stereo partly specified)	–	inactive
CN(C)c1ccc(Cc2ccc(N(C)C)cc2)cc1	–	inactive
Oc1ccc2c(c1)-c1ccccc1C2	32.8 µM (active)	–
Fc1ccccc1[C@@H](F)COC1CCC(Nc2ncnc3[nH]ncc23)CC1 (stereo partly specified)	6.77 µM (active)	–
O=C(NS(=O)(=O)/C=C/c1ccccc1)c1ccc(F)cc1Cl	11.2 µM (active)	–
COc1ccc(-n2nc(C(F)F)cc2-c2ccc(S(C)=O)cc2)cc1 (stereo unspecified)	–	inactive
COC(=O)c1c(Cl)c(Cl)c(C(=O)OC)c(Cl)c1Cl	–	inactive
